# Screens: PubChem, National Center for Advancing Translational Sciences (NCATS)
# Shown are actives, neighbours in structure and some others; about 8.8% of the full set was active somewhere.
# KB-V1 cytotox – kills drug-selected multidrug resistant KB-V1 cells. 400,000 tested, 3.4% active. KB-V1 MDR cells viability, CellTiter-Glo, 72 h. Potency, µM (titrated, usually from 46.1 µM), most hits filed as cytotoxic; also: potency is read from the fitted curve at half-maximal effect; nearly all actives have a fitted effect of over 60% in size
#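 Cells of the MDR subline KB-V1 are plated, dosed with compound at multiple concentrations, and incubated 72 h at 37 degrees C; CellTiter-Glo is then added and luminescence read after 10 min.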
# KB-3-1 tox – KB-3-1 parental cell cytotoxicity | KB-3-1 viability, CellTiter-Glo ATP luminescence, 72 h | Potency, µM (series often up to 46.1 µM), hits mostly cytotoxic | 400,000 tested, 1.4% active; also: potency is read from the fitted curve at half-maximal effect; nearly all actives have a fitted effect of over 60% in size
#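 Parental KB-3-1 adenocarcinoma cells in phenol-red-free DMEM with 10% FBS were pin-treated with compounds at several concentrations, incubated 72 h at 37 °C, and viability read by CellTiter-Glo luminescence; concentration-effect curves were fitted after normalization.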
# HT1080-NT tox – kills 2HG-producing HT-1080-NT fibrosarcoma cells; HT-1080-NT fibrosarcoma viability, CellTiter-Glo ATP luminescence, 48 h; 360,000 tested, 1.6% active; AID 686970; Potency, µM (titrated, usually from 46.1 µM), inactives show at the top dose activity, negative = less viability, usual class: cytotoxic;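 also: NT is the 2HG producing partner of a matched IDH1 knockdown line; potency is read from the fitted curve at half-maximal effect; 0% = DMSO-treated cells and -100% = media-only wells without cells; nearly all actives have a fitted effect of over 55% in size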
#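 Viability by CellTiter-Glo luminescence after 48 h compound exposure at 37C of HT-1080-NT cells (750/well, RPMI, 5% FBS). % activity scaled between DMSO wells and medium-only wells, then curve-fitted and categorized by curve class.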
# IL-1B inflam inh – inflammasome signaling inhibition, IL-1 beta readout; THP-1 LPS/ATP IL-1B secretion, AlphaLISA, 16 h; hits give low values; activity change, % at 57.5 µM; 360,000 tested, 4.7% active; in the data active = activity change below about -50%; inconclusive = mostly about -30% to -49%
#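 Secreted IL-1B measured by AlphaLISA bead assay after 16 h compound exposure of THP-1 cells; compounds (final up to 57.5 uM) added 1 h before LPS (250 ng/mL) and ATP (1.25 mM) stimulation; lower signal means less secretion.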
# HT1080 IDH1KD tx – HT-1080 IDH1 knockdown cell toxicity (counter line) | HT-1080 IDH1 knockdown viability, ATP luminescence, 48 h | Potency, µM (titrated, usually from 46.1 µM), for the others: at the top dose activity, negative = toxicity, actives largely listed as cytotoxic | 360,000 tested, 2% active | AID 686971;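 also: potency is read from the fitted curve at half-maximal effect; 0% = DMSO wells and -100% = cell-free medium wells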
#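 IDH1KD HT-1080 cells, 750/well, RPMI + 5% FBS; compound pinned after 2 h settling; 48 h, 37 °C; CellTiter-Glo luminescence; % activity normalised to DMSO and no-cell wells; curves fitted, classed by r2 and efficacy.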
# Active calls of the source: *; i = inactive; ? = inconclusive; nt = no result shown. Unless noted, calls follow the shape of the dose curve; as a rule, active = well fitted curve in the direction sought with a large enough effect; inconclusive = small, poorly fitted or top-dose-only effect, or another doubt; inactive = no such curve, though single readings can be large; an effect the other way counts as inactive or inconclusive. Unless noted, % is scaled to controls: 0 for no effect and ±100 for the full control effect.
SMILES,KB-V1 cytotox,KB-3-1 tox,HT1080-NT tox,IL-1B inflam inh,HT1080 IDH1KD tx
COc1ccc(C(=O)COC(=O)c2ccc(NC(=O)c3ccccc3)cc2)cc1,15µM*,i,-3%,0,-4%
C[C@@H]1CN([C@@H](C)CO)S(=O)(=O)c2ccc(Br)cc2O[C@H]1CN(C)C(=O)c1cccc(F)c1,i,i,9%,-15,8%
CC(=O)NCCC(=O)N1CCCC(CNC(=O)c2ccc(-c3ccccc3)cc2)C1 (configuration not stated),i,i,4%,7,5%
CCOC(=O)/C=C(\C)Sc1cc(O)c2ccccc2c1O,i,i,23µM*,-62*,23µM*
O=C(CN1CCN(c2ccccc2O)CC1)Nc1ccc2c(c1)CCC2,i,i,1%,-3,0%
CCOC(=O)C1=C(C)NC2=C(C(=O)OC2)C1c1ccccc1 (configuration not stated),i,?,?,51,21µM*
C=CCNc1ncnc2c1[nH]c1ccc(C)cc12,?,?,?,-101*,?
COc1ccc(NC(=O)C2Cc3c(-c4cccc(C(N)=O)c4)ccnc3O2)cc1 (configuration not stated),i,?,12µM*,0,15µM*
O=C(Cc1ccc([N+](=O)[O-])cc1)OCc1c(F)cccc1Cl,i,i,3%,-4,10%
COc1ccc(OCc2cc(C(=O)NC3Cc4ccccc4C3)no2)c(Cl)c1,?,4.6µM*,?,13,?
O=C(Nc1ccccc1O)c1c(O)c2c([nH]c1=O)CCCC2,i,i,?,-68*,?
Cc1ccccc1Nc1c([N+](=O)[O-])cncc1[N+](=O)[O-],i,i,-2%,8,8%
C/C(=N\NC(=O)c1cccc(Br)c1)c1ccccn1,1.5µM*,?,?,-15,?
O=C(NCc1ccc2c(c1)OCO2)c1ccc(Cl)c(S(=O)(=O)NCc2ccccc2)c1,23µM*,i,2%,-11,-15%
CN(C1=NC(=O)C(CC(=O)Nc2ccc(Br)cc2)S1)c1ccc(O)cc1 (configuration not stated),i,i,?,0,7.9µM*
CCOC(=O)C1CCN(C(=O)COC(=O)CNC(=O)c2ccc(OC)cc2)CC1,i,i,8%,0,23%
CCOc1cc(-c2cn(S(=O)(=O)c3cccc4nsnc34)nc2N)cc(OCC)c1OCC,i,i,-6%,6,9%
Cc1ccc(C)c(SCC(=O)OCC(=O)NCCNC(=O)COC(=O)CSc2cc(C)ccc2C)c1,i,i,-1%,18,1%
Cn1nc(C(F)(F)F)c2cc(NC(=O)OCc3ccc(F)cc3)sc21,?,i,-24%,-87*,?
O=S(=O)(Nc1cccc2cccnc12)c1ccccc1,?,?,26µM*,-104*,23µM*
COc1ccc(OC)c(C(=O)NC(CC(N)=O)c2ccc(N3CCC(Cc4ccccc4)CC3)c([N+](=O)[O-])c2)c1 (configuration not stated),i,i,15%,-1,8%
Cc1cc(-n2c(C)cc(C(=O)CN3C(=O)C(=O)N(C)C3=O)c2C)no1,i,i,12%,0,-2%
CC(=O)N1CCCC(C(=O)c2ccc(Oc3ccccc3)cc2)C1 (configuration not stated),?,i,23µM*,?,16µM*
COc1ccc(NC(=O)c2nc(SCc3ccccc3F)ncc2Cl)cc1,i,i,nt,nt,nt
CS(=O)(=O)c1ccc2nc(NC(=O)c3ccccc3Cl)sc2c1,i,i,-5%,-2,-10%
